High-throughput results (PubChem BioAssay)
Compounds with a hit are over-represented: about 9.5% of the library has one in this group of screens.
Tau fibril ThT: tau fibrillization inhibition (ThT binding) | P10636 | recombinant tau K18 P301L, heparin-induced fibrillization, ThT fluorescence | Potency, µM (series often up to 57.4 µM), most hits filed as inhibitors | hit rate 2.1% among 270,000 | AID 1460; further: nearly all actives have a fitted effect of over 55% in size
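Fibril formation assay: tau K18 P301L at 15 uM with trace Alexa 594 label, heparin inducer 20 uM, pH 7 sodium acetate buffer, 37 C for 6 hr; endpoint ThT signal.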
Tau fluor cs: counter-screen for tau fibril formation inhibitors; tau K18 P301L Alexa594 fluorescence, heparin fibrillization; Potency, µM (doses to about 57.7 µM); hit rate 0.93% among 280,000; further: nearly all actives have a fitted effect of over 55% in size
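Human tau K18 P301L (15 uM unlabeled, 0.24 uM Alexa 594-labeled) in 100 mM sodium acetate pH 7 with 20 uM heparin, 6 hr at 37 C. ThT 30 uM added, 1 hr ambient; Alexa 594 FP and total fluorescence read at 555/632 nm.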
Tau FP inhib: blocks human tau fibril formation measured by polarization; Potency, µM (titrated, usually from 57.7 µM), hits mostly inhibitors; hit rate 0.39% among 280,000; K18 P301L tau heparin fibrillization, Alexa594 FP, 6 h; AID 1468; P10636; further: nearly all actives have a fitted effect of over 55% in size
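Steps: dispense K18 P301L tau (15 uM plus 0.24 uM Alexa 594 tracer, final) in pH 7 sodium acetate; add compound; add heparin (20 uM final); incubate 6 hr, 37 C; add ThT (30 uM final); after 1 hr ambient, read FP.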
HPGD block: inhibitors of human 15-hydroxyprostaglandin dehydrogenase (HPGD); purified HPGD, NADH fluorescence kinetic, PGE2 substrate; Potency, µM, hits mostly inhibitors; hit rate 4.3% among 150,000; active means well fitted inhibition curve with a large enough effect, not every such curve was filed as active; inconclusive means small, poorly fitted or top-dose-only effect, or another doubt; inactive means no such curve, though single readings can be large or run the other way
Target sequence (P15428 whole entry, looked up): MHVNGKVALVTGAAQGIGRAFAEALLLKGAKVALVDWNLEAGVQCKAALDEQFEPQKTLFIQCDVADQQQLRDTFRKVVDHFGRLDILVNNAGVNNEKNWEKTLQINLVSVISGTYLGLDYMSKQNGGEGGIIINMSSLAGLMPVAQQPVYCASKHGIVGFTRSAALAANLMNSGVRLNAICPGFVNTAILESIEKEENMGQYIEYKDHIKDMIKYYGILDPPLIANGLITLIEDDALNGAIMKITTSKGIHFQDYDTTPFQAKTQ
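NADH formation kinetics: reaction with 30 uM PGE2 and 1 mM NAD+ (final), 20 nM enzyme, Tris-HCl pH 8 with Tween 20, after 15 min compound preincubation at room temperature. Fluorescence change, last versus first of five reads.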
ALDH1A1 block: inhibitors of human aldehyde dehydrogenase 1A1; Potency, µM (doses to about 75.3 µM), most hits filed as inhibitors; hit rate 7.3% among 220,000; Purified ALDH1A1, NADH fluorescence, propionaldehyde substrate; P00352; active means well fitted inhibition curve with a large enough effect, not every such curve was filed as active; inconclusive means small, poorly fitted or top-dose-only effect, or another doubt; inactive means no such curve, though single readings can be large or run the other way
NPSR antagonist: antagonists of human neuropeptide S receptor cAMP signaling; CHO-NPSR cells, cAMP TR-FRET, antagonist mode; Potency, µM (series often up to 38.3 µM), usual class: inhibitors; hit rate 1% among 220,000; AID 1461; further: nearly all actives have a fitted effect of over 50% in size
Target sequence (Q6W5P4 whole entry, looked up): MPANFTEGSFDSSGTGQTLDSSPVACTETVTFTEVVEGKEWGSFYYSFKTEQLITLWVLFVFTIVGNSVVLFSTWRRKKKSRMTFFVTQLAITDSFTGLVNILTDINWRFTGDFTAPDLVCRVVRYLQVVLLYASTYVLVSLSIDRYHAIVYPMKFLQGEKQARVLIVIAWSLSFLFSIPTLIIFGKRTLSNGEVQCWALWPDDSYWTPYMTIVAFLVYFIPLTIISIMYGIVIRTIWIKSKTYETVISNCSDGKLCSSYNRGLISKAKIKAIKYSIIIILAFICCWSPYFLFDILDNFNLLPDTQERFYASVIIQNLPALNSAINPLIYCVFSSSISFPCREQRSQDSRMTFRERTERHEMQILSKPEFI
A number is an active result; – = inactive; ? = inconclusive; · = not tested or not shown; [ ] = remark or other dose. Unless noted, the call rests on the fitted dose curve; in most records, active means well fitted curve in the direction sought with a large enough effect; inconclusive means small, poorly fitted or top-dose-only effect, or another doubt; inactive means no such curve, though single readings can be large; an effect the other way counts as inactive or inconclusive.

SMILES | Tau fibril ThT | Tau fluor cs | Tau FP inhib | HPGD block | ALDH1A1 block | NPSR antagonist
CCOC(=O)c1ccc(NC(=S)NCCC2=CCCCC2)cc1 | – | – | – | 14µM | ? | –
Cc1nc2nc(SCc3c(F)cccc3Cl)nn2c(C)c1Cc1ccccc1 | – | – | – | · | · | ·
CC1=CC(=C(C#N)c2nc3ccccc3s2)C=C(C)N1Cc1ccco1 | – | 4µM[quencher] | ? | – | – | –
N#CC1=C2SCN(c3ccccc3)CN2C(=O)CC1c1cccs1 (stereo unspecified) | 25µM | – | ? | 7.1µM | 3.2µM | –
COc1ccc(C2C(C(=O)c3ccccc3)N3c4ccccc4C=CC3C2[N+](=O)[O-])cc1 (stereo unspecified) | ? | – | – | · | 25µM | ?
CN(Cc1cnccn1)Cc1cn(Cc2ccccc2)nc1-c1ccc2c(c1)OCO2 | – | – | – | · | ? | –
CN1CCN(Cc2nc3ccccc3c(=O)n2Cc2nc(-c3ccc([N+](=O)[O-])cc3)cs2)CC1 | ? | – | – | · | 13µM | –
CCN(CC)C(=O)C1CCCN(Cc2ccccc2F)C1 (stereo unspecified) | – | – | – | – | – | –
Cc1cc(C(=O)COc2ccccc2C(N)=O)c(C)n1C1CC1 | ? | – | – | · | ? | –
O=C(/C=C/c1ccc(Br)cc1)NC1CCCCCC1 | – | – | – | – | – | –
CCN(CC)C(=O)c1c(Cl)nc(C)c([N+](=O)[O-])c1C | – | – | – | – | – | –
Cc1ccc(C2CC(c3ccco3)=NN2S(C)(=O)=O)cc1 (stereo unspecified) | – | – | – | – | ? | –
CN1C[C@@H]2C(c3ccc(Cl)nc3)C3(c4ccccc4)CC2(C3)[C@H]1c1ccccc1 (stereo partly specified) | – | – | – | – | – | 3.98µM
Cc1ccc(C(=O)NC(C#N)=C(Cl)Cl)cc1 | 25µM | – | ? | · | ? | –
Cn1c(=O)c2[nH]c(COc3ccc(C(C)(C)C)cc3)nc2n(C)c1=O | – | – | – | · | · | –[7.67 µM]
Cc1ccc(N(CC(=O)NCc2ccc(F)cc2)S(=O)(=O)c2cccs2)cc1 | – | – | – | – | – | –
CC(Oc1ccc(Cl)cc1Cl)C(=O)N/N=C1\CCCc2ccccc21 (stereo unspecified) | – | – | – | – | – | –
Cc1nc2ncnn2c(C)c1CCC(=O)Nc1ccc(S(=O)(=O)N2CCCCCC2)cc1 | – | – | – | 16µM | 6.3µM | –
COc1ccccc1CCNC(=O)C1CCCO1 (stereo unspecified) | – | – | – | 18µM | – | –
Cc1oc2c(c(C)cc3oc(=O)c(CC(=O)NCCc4ccc(Cl)cc4)c(C)c32)c1C | – | – | – | · | · | ·
O=C1c2cccc3cccc(c23)C(=O)N1/N=C/c1ccc(O)cc1O | – | – | – | – | – | –
CCOC(=O)N1CCN(CC(=O)c2ccc3c(c2)CCN3C(C)=O)CC1 | ? | – | – | – | 25µM | –
Cc1ncsc1C(=O)N1N=C2/C(=C/c3ccc(N4CCOCC4)cc3)CCCC2C1c1ccc(N2CCOCC2)cc1 (stereo unspecified) | 14µM | – | – | – | ? | ?
O=[N+]([O-])c1ccc(N2N=C(c3ccco3)CC2c2ccccc2)cc1 (stereo unspecified) | 8.91µM | ? | ? | – | 10µM | –
CN1CCc2c(sc3c2C(=O)NC(c2ccc(-c4cccc(Cl)c4)o2)N3)C1 (stereo unspecified) | 2.2µM | – | ? | · | ? | –
SMILES | Tau fibril ThT | Tau fluor cs | Tau FP inhib | HPGD block | ALDH1A1 block | NPSR antagonist
COCCc1nn2c(=O)cc(COC(=O)COc3ccc(F)cc3)nc2s1 | – | – | – | · | · | ·
Cc1cc(NC(=O)c2ccc(F)cc2)ccc1-c1cc2ccccc2oc1=O | – | – | ? | · | · | ·
CCOC(=O)c1c(N)sc2c1CCC1C(=O)N(C3CCCCC3)C(=O)C21 (stereo unspecified) | ? | – | – | ? | 13µM | –
CC1(C)CC(N=C=O)CC(C)(CN=C=O)C1 (stereo unspecified) | · | · | · | – | ? | ·
S=C(NCc1cccnc1)Nc1ccc(Cl)c(Cl)c1 | – | ? | ? | 14µM | ? | –
COc1ccc(CCN(Cc2ccccn2)C(=S)Nc2ccccc2C)cc1OC | – | – | – | · | 20µM | –
CNCCCCCCCCSc1nc(C(C)C)ccc1C(=O)c1cccs1 | ? | – | – | – | ? | ·
COc1ccc2c(CC(=O)Nc3ccc(C)cc3)coc2c1 | – | – | ? | · | · | ·
O=c1c(/C=N/O)coc2ccc3ccccc3c12 | ? | – | – | – | 11µM | –
CCN1C(=O)[C@H]2[C@H]3[C@H](O)[C@H](O)C/C(=N/OCc4ccccc4)[C@@H]3CC[C@@H]2C1=O | –[11.5 µM] | –[11.6 µM] | –[11.6 µM] | · | –[13.5 µM] | ·
CCN1c2ccccc2NC2C1C(C(C)=O)C(=O)N2c1ccc(Cl)cc1 (stereo unspecified) | ? | ? | – | – | 14µM | –
N#CCSCC(=O)Nc1ccc(Cl)cc1 | – | – | – | – | ? | –
Cc1nn(-c2ccccc2)c(Cl)c1C(=O)N(C)c1nc(-c2ccc(F)cc2)cs1 | – | – | – | – | – | –
CCC(Sc1ccc(C(=O)O)cc1)C(=O)O (stereo unspecified) | – | – | – | – | – | –
Cc1ccc(C2NC(=S)NC3=C2C(=O)CC(C)(C)C3)cc1 (stereo unspecified) | – | – | – | – | 0.79µM | –
CCN(C(=O)COC(=O)c1c(C)c(-c2ccccc2)nc2ccccc12)C1CCS(=O)(=O)C1 (stereo unspecified) | – | – | – | · | · | –
Cn1c(=O)[nH]c(=O)c2c1nc(N1CCCCCC1)n2CC(N)=O | – | – | – | – | 14µM | –
COCCN(CCOC)C(=O)c1ccc(Cc2nc3ccccc3[nH]2)cc1 | · | · | · | – | – | ·
Cc1c(C(=O)NCCc2ccc(Cl)cc2)cccc1-n1cnc2cccnc21 | – | – | – | · | · | ·
CC(=O)Nc1ccc(NC(=O)CC2Nc3cccc4cccc(c34)NC2=O)cc1 (stereo unspecified) | ? | ? | – | – | – | –
CC(=O)/C(C#N)=C1\NC(=O)C(Cc2ccc(C)c(C)c2)S1 (stereo unspecified) | – | – | – | – | – | –
O=C(NCc1cccnc1)/C(=C/c1ccc(-c2cccc(Cl)c2)o1)S(=O)(=O)c1ccccc1 | ? | – | – | – | 13µM | 5µM
Cn1c(=O)c2c(nc(N3CCCCCC3)n2CC(=O)c2ccccc2)n(C)c1=O | – | – | – | – | 4.5µM | –
COc1ccc(Cl)cc1Nc1nc(-c2sc(NC(=O)CC(C)C)nc2C)cs1 | ? | ? | – | – | ? | –
Nc1nonc1C(=O)NCCN=Cc1cc(Cc2ccccc2)cc(Br)c1O | 28µM | ? | ? | 16µM | – | ?
Cc1ccc(N/N=C/c2c(C)c(C#N)c(=O)n(C)c2O)cc1C | – | – | – | · | 0.79µM | –
O=C(CCCCCn1c(=S)[nH]c2ccc(N3CCOCC3)cc2c1=O)NCc1ccc(Cl)cc1 | ? | ? | – | · | ? | 10µM
Cn1c(=O)[nH]c2sc3c(c2c1=O)CC(C)(C)OC3 | – | – | – | ? | – | –
